Screens (PubChem BioAssay)
Shown are actives, neighbours in structure and some others; about 4.5% of the full set was active somewhere.
Rce1 inhib = yeast Ras-converting enzyme inhibition | Q03530 | calls only | 290,000 compounds, 0.27% hits | AID 2563 | yeast membranes, quenched prenylated peptide cleavage fluorescence;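 active = fall in fluorescence gain of 50% or more versus controls, with final raw signal at or below 3038400; inconclusive = same 50% fall but final raw signal above 3038400; inactive = fall in fluorescence gain under 50%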;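 also: plate controls were neutral control wells for no effect and wells lacking membranes for full effect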
Rtt109 HAT inh = inhibitors of Candida albicans Rtt109/Vps75 histone acetyltransferase; Q5AAJ8; purified Rtt109/Vps75, ThioGlo CoA-SH fluorescence, 4 h; inhibition, % at 34.9 µM; 330,000 compounds, 0.16% hits; AID 540336;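 active = inhibition of at least 50% in every replicate; inconclusive = best replicate reaches 50% inhibition but some replicates fall short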
Target sequence (Q5AAJ8 whole entry, looked up): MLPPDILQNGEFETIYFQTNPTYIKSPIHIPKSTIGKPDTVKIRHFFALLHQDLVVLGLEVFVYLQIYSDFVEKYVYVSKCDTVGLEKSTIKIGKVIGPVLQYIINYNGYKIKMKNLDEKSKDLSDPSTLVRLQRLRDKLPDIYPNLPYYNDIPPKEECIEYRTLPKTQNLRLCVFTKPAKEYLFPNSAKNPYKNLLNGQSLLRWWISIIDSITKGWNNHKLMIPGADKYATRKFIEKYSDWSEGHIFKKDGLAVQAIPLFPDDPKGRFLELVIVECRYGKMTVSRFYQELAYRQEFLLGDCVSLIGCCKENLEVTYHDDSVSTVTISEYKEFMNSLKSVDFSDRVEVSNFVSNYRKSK
Efflux pump inh = blocks antifungal efflux pumps in multiplex yeast assay. inhibition, % at 10 µM. S. cerevisiae Candida pump triplex, Nile Red efflux. 330,000 compounds, 0.44% hits;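 active = plate passing quality check with inhibition over a set limit, or well fluorescence over plate mean plus 4 SD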;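 also: Nile Red retained in pooled yeast measured as flow cytometry median fluorescence; 0% = buffer negative control and 100% = Enniatin B positive control; higher means more Nile Red kept so more efflux inhibition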
GRK2 inh = inhibitors of human GRK2 displacing RNA aptamer | P25098 | bead flow cytometry, FAM-aptamer displacement from GRK2 | inhibition of aptamer binding, % at 10 µM | 330,000 compounds, 0.59% hits;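 active = inhibition of aptamer binding above 40%, roughly 3 SD of noise, on plates passing a quality check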;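 also: median bead fluorescence of bound FAM aptamer so fluorescent compounds give negative values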
ALR inh = blocks human ALR sulfhydryl oxidase activity; purified ALR, DTT oxidation, H2O2 HRP-luminol luminescence; 290,000 compounds, 3.8% hits; P55789; inhibition, % (test concentration not listed);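 active = mean replicate inhibition above about 79%, with every replicate also reaching it, limit read from the data; inconclusive = only one of the two criteria met; inactive = mean below limit and not every replicate reaching it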
Target sequence (P55789 whole entry, looked up): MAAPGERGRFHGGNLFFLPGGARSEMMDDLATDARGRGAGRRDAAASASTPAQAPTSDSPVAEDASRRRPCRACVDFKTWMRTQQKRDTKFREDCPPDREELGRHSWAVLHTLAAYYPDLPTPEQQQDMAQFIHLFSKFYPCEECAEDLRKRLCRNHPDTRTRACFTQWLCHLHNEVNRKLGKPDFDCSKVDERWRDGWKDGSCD
HDAC3 inh = inhibitors of human histone deacetylase 3 | O15379 | recombinant HDAC3, fluorogenic peptide/trypsin coupled, fluorescence | inhibition, % at 8.3 µM | 320,000 compounds, 0.15% hits; in the data active = inhibition above about 26%, passing the limit was not always enough; inconclusive = no clear call, values can overlap the other calls
Numbers without * were called inactive.

Screening NS(=O)(=O)c1ccc(N2N=C(c3ccccc3)CC2c2ccccc2)cc1 (centres undefined) returned Rce1 inhib inconclusive, Rtt109 HAT inh inactive, Efflux pump inh -14, GRK2 inh 0, ALR inh -12 and HDAC3 inh -237.
CCCOc1ccc(C(=O)Nc2cc(S(=O)(=O)N3CCOCC3)ccc2N2CCN(CC)CC2)cc1OC was read as Rtt109 HAT inh -1.
`O=C(CCC(=O)OCCCC(F)(F)C(F)(F)F)Nc1ccccc1` gave Rce1 inhib inactive, Rtt109 HAT inh 6, Efflux pump inh 0, GRK2 inh 8, ALR inh -23 and HDAC3 inh 10.
`CCOC(=O)C1=C(COC(=O)C2(C)CC2(Cl)Cl)NC(=O)NC1c1ccccc1` (centres undefined) gave Rce1 inhib inactive, Rtt109 HAT inh -2, Efflux pump inh 0, GRK2 inh 2, ALR inh -3 and HDAC3 inh 4.
`COC(=O)c1ccc(CN2CCc3ccccc32)cc1` gave Rce1 inhib inactive, Rtt109 HAT inh -3, Efflux pump inh 0, GRK2 inh 1, ALR inh 98* and HDAC3 inh 6.
`Cc1ccc(-c2nc3ncccn3c2Nc2ccccc2C)o1` gave Rce1 inhib inactive, Efflux pump inh 0, GRK2 inh 1, ALR inh 98* and HDAC3 inh 2.
`CC(C)c1ccc(-c2nnc(N)s2)cc1` gave Rce1 inhib inactive, Rtt109 HAT inh 3, Efflux pump inh 1 and GRK2 inh 0.
`c1cnc2ccc3c(c2c1)COCO3` gave Rtt109 HAT inh 1.
`CCOc1ccc(NC(=O)CCC(=O)NNC(=O)c2ccc(Br)o2)cc1` gave Rce1 inhib inactive, Rtt109 HAT inh 8, Efflux pump inh 0, GRK2 inh 0, ALR inh -7 and HDAC3 inh inconclusive.
CC(=O)c1cc(CN2CCC(C(=O)Nc3ccc(-n4nc(C)cc4C)cc3)CC2)cs1 was read as Rce1 inhib inactive, Rtt109 HAT inh -24, Efflux pump inh 0, GRK2 inh 0, ALR inh -9 and HDAC3 inh -3.
`CC(=O)Nc1ccc(NCN2C(=O)[C@@H]3[C@H]4CC[C@H](C4)[C@@H]3C2=O)cc1` gave Rce1 inhib inactive, Rtt109 HAT inh 0, Efflux pump inh 0, GRK2 inh 1, ALR inh 94* and HDAC3 inh 4.
c1ccc(SCc2cn3cccnc3n2)nc1 was read as Rce1 inhib inactive, Rtt109 HAT inh -11, Efflux pump inh 0, GRK2 inh 0, ALR inh -1 and HDAC3 inh -40.
O=C(CCNS(=O)(=O)c1ccc(Br)cc1)NNC(=O)C1COc2ccccc2O1 (centres undefined) was read as Efflux pump inh 0, GRK2 inh 5, ALR inh -18 and HDAC3 inh -2.
`O=C(NCC(c1cccnc1)N1CCN(c2ccc(F)cc2)CC1)c1ccc(F)cc1` (centres undefined) gave Rce1 inhib inactive, Rtt109 HAT inh 10, Efflux pump inh 0, GRK2 inh 0, ALR inh 98* and HDAC3 inh -4.
Screening O=C(CNC(=O)C1CCCCC1)NCc1ccco1 returned Rce1 inhib inactive, Rtt109 HAT inh -7, Efflux pump inh 0, GRK2 inh 3, ALR inh -1 and HDAC3 inh 1.
CCN(CC)CCNC(=S)Nc1ccc2nc(N3CCN(C)CC3)cc(C)c2c1 was read as Rce1 inhib inactive, Rtt109 HAT inh 0, Efflux pump inh 0, GRK2 inh 0, ALR inh -1 and HDAC3 inh 3.
O=C(CSc1nc2[nH]c(=O)cc(O)c2s1)Nc1nccs1 was read as Rtt109 HAT inh 1, Efflux pump inh 0, GRK2 inh 2, ALR inh 95* and HDAC3 inh 3.
Cn1c(N)c(C(=O)NCc2ccccc2)sc1=S was read as Rce1 inhib inactive, Rtt109 HAT inh -6, Efflux pump inh 0, GRK2 inh 0, ALR inh 81* and HDAC3 inh 1.
Cc1ccc(S(=O)(=O)c2nc(-c3ccccc3)oc2N2CCC(C(N)=O)CC2)cc1 was read as Rce1 inhib inactive, Rtt109 HAT inh 56*, Efflux pump inh 0, GRK2 inh 1, ALR inh 10 and HDAC3 inh -2.
For COc1cccc(C2c3[nH]c4ccccc4c3C[C@H]3C(=O)N(CCCCCO)CC(=O)N23)c1 (some centres undefined) the results were Rce1 inhib inactive, Rtt109 HAT inh -6, Efflux pump inh 0, GRK2 inh 1, ALR inh 98* and HDAC3 inh 4.
Screening COc1ccccc1NC(=O)CCC(=O)OCc1ccc(Br)cc1 returned Rce1 inhib inactive, Rtt109 HAT inh -11, Efflux pump inh 0, GRK2 inh 3, ALR inh -3 and HDAC3 inh -3.
For CC(Cc1ccc(O)c(O)c1)C(C)Cc1ccc(O)c(O)c1 (centres undefined) the results were Rce1 inhib inactive, Efflux pump inh 0, GRK2 inh 4, ALR inh 99* and HDAC3 inh 17.
Screening CCN(CC)c1ccc(NC(=O)C2=CC=CN3CCS(=O)(=O)N=C23)cc1 returned Rtt109 HAT inh 0, Efflux pump inh 0, GRK2 inh 0, ALR inh 99* and HDAC3 inh 2.
Screening CCS(=O)(=O)C1=NN2C(=N)/C(=C\c3ccc(OC(=O)c4ccco4)c(Br)c3)C(=O)N=C2S1 returned Rce1 inhib inactive, Efflux pump inh 0, GRK2 inh 2, ALR inh 34 and HDAC3 inh 39*.
Cc1c(OCC(=O)NCCN2CCOCC2)ccc2c1oc(=O)c1ccccc12 was read as Rce1 inhib inactive, Rtt109 HAT inh -3, Efflux pump inh 0, GRK2 inh 1, ALR inh -2 and HDAC3 inh -11.
COc1ccc(NCc2ccc(OC)c(Cn3ccnc3)c2)c(OC)c1 was read as Rce1 inhib inactive, Rtt109 HAT inh 1, Efflux pump inh 0, GRK2 inh 3, ALR inh 99* and HDAC3 inh -3.
Screening O=C(O)c1cccc2c(/C=N/Nc3ccccn3)c[nH]c12 returned Rtt109 HAT inh -8, Efflux pump inh 0, GRK2 inh 0, ALR inh 98* and HDAC3 inh -2.
O=c1nccc(SCc2ccc(Cl)cc2Cl)[nH]1 was read as Rce1 inhib inactive, Rtt109 HAT inh 0, Efflux pump inh 0, GRK2 inh 2, ALR inh 99* and HDAC3 inh inconclusive.
O=C(Nc1nc(-c2ccccn2)cs1)c1ccc(Cl)s1 was read as Rce1 inhib inactive, Rtt109 HAT inh -13, Efflux pump inh 0, GRK2 inh 0, ALR inh 87* and HDAC3 inh -4.
For Cc1nn(-c2ccccc2)c(N2CCCC2)c1/C=N/NC(=O)c1cc(-c2ccccc2)nc2ccccc12 the results were Rce1 inhib inactive, Rtt109 HAT inh -1, Efflux pump inh 1, GRK2 inh 4 and HDAC3 inh 8.
